# Bioassay records (PubChem BioAssay)
# PLK1 PBD block = qHTS for Inhibitors of PLK1-PDB (polo-like kinase 1 - polo-box domain): Primary Screen; Plk1 PBD binding of FITC phosphopeptide, fluorescence polarization; 2.8% of 360,000 active; Potency, µM, without a hit: max response, negative = inhibition, most hits filed as inhibitors; Serine/threonine-protein kinase PLK1 (Homo sapiens), P53350; AID 720504, 2013; note: potency is the fitted concentration of half-maximal effect; series mostly up to about 57 µM; % is set by controls: 0 for no effect and ±100 for the full control effect; nearly all actives have a fitted effect of over 65% in size
# HP1b chromo inh = HTS for Inhibitors of HP1-beta Chromodomain Interactions with Methylated Histone Tails. Chromobox protein homolog 1 (Homo sapiens), P83916. 0.56% of 390,000 active. Potency, µM (doses to about 114 µM), for inactives: at the top dose activity change, negative = inhibition, hits mostly inhibitors. AlphaScreen HP1-beta / biotin-H3K9me3 peptide binding; note: potency is the fitted concentration of half-maximal effect; nearly all actives have a fitted effect of over 70% in size
#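 HP1-beta protein (50 nM final) preincubated 30 min at room temperature with biotinylated H3(1-18)K9me3 peptide (50 nM) in PBS pH 7.4, 0.01% Tween-20, then compound added for 30 min. AlphaScreen streptavidin donor/nickel chelate acceptor beads (10 ug/mL final), 30 min dark, luminescence read.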
# JMJD2A Tudor = qHTS Assay for Inhibitors of JMJD2A-Tudor Domain; AID 504339, 2011; AlphaScreen JMJD2A-Tudor / H3K4me3 peptide binding; Lysine-specific demethylase 4A (Homo sapiens), O75164; Potency, µM (top dose mostly 114 µM), for the others: at the top dose activity change, negative = inhibition, most hits filed as inhibitors; 4.4% of 390,000 active; note: potency is the fitted concentration of half-maximal effect; % is set by controls: 0 for no effect and ±100 for the full control effect; nearly all actives have a fitted effect of over 50% in size
# Target sequence (O75164 whole entry, looked up, the tested form may be a part): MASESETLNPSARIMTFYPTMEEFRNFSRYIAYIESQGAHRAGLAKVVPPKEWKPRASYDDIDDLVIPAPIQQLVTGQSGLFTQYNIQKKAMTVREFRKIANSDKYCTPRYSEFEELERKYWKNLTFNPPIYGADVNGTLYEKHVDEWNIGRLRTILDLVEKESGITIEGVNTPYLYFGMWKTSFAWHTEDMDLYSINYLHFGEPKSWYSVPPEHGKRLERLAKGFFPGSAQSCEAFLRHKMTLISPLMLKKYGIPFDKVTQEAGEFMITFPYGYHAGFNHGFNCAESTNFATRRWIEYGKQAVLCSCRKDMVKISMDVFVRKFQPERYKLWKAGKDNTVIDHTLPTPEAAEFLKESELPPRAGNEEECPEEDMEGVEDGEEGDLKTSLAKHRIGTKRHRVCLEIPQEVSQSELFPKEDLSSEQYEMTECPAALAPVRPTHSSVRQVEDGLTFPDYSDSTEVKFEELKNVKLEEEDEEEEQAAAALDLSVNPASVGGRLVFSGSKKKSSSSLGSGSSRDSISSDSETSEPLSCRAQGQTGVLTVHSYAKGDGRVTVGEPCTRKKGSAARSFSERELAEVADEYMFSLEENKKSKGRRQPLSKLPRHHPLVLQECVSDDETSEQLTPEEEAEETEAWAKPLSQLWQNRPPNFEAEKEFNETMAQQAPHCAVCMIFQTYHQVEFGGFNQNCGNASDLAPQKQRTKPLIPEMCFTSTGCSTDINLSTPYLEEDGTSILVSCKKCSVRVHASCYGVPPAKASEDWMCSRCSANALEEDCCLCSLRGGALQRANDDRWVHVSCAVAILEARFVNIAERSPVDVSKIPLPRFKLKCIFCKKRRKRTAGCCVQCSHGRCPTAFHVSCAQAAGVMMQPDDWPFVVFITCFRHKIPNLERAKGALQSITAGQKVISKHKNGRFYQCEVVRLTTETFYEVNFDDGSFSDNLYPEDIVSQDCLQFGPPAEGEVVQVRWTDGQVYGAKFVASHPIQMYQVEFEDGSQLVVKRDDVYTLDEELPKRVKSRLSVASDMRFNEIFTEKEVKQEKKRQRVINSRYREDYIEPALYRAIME
# PI5P4K alpha inh = qHTS for Inhibitors of phosphatidylinositol 5-phosphate 4-kinase (PI5P4K); 1.2% of 330,000 active; PI5P4Kalpha enzyme, ADP-Glo luminescence, 60 min; stronger effect = lower value; AID 652105, 2013; max response, %; active = max response of -50% or lower; inconclusive = between -30% and -50%; inactive = -30% or higher; note: value at the top dose of about 77 µM; % is set by controls: 0 for no effect and ±100 for the full control effect
#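 Controls without substrate or without enzyme flank wells where PI5P4Kalpha converts substrate using 5 microM ATP (final). Incubation lasts 60 minutes at room temperature; ADP formed is read by ADP-Glo luminescence.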
# G9a block = qHTS Assay for Inhibitors of Histone Lysine Methyltransferase G9a | Potency, µM (highest dose often 102 µM), inactives show top-dose activity, negative = inhibition, usual class: inhibitors | 8.8% of 350,000 active | AID 504332, 2011 | Histone-lysine N-methyltransferase EHMT2 (Homo sapiens), Q96KQ7 | G9a H3K9 monomethylation, AlphaScreen, 2 h; note: potency is the fitted concentration of half-maximal effect; % is set by controls: 0 for no effect and ±100 for the full control effect; nearly all actives have a fitted effect of over 75% in size
#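 Methyltransferase reactions run at room temperature for 2 h (20 nM enzyme, 500 nM biotin-H3K9 peptide, 20 uM SAM) after a 15 min compound preincubation; product detected by AlphaScreen beads and anti-H3K9me1 antibody.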
# BAZ2B block = qHTS Assay for Inhibitors of BAZ2B. Bromodomain adjacent to zinc finger domain protein 2B (Homo sapiens), Q9UIF8. AlphaScreen BAZ2B-H3K14Ac peptide displacement. Potency, µM (top dose mostly 114 µM), inactives show at the highest dose activity change, negative = inhibition, usual class: inhibitors. 4.4% of 360,000 active; note: potency is the fitted concentration of half-maximal effect; % is set by controls: 0 for no effect and ±100 for the full control effect; nearly all actives have a fitted effect of over 60% in size
#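 AlphaScreen luminescence quantifies BAZ2B engagement of H3K14Ac peptide; the protein and biotinylated peptide are both at 50 nM final, buffer PBS pH 7.4 with 0.01% Tween-20, all steps at room temperature.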
# * hit, by the source's call; ? = inconclusive; . = not tested or not shown; [ ] = remark or other dose. This is a sample that favours compounds with a hit; in the whole collection about 12% have one here. Unless noted, calls come from the whole dose curve; as a rule, active = well fitted curve in the direction sought with a large enough effect; inconclusive = small, poorly fitted or top-dose-only effect, or another doubt; inactive = no such curve, though single readings can be large; an effect the other way counts as inactive or inconclusive.
SMILES,PLK1 PBD block,HP1b chromo inh,JMJD2A Tudor,PI5P4K alpha inh,G9a block,BAZ2B block
O=[N+]([O-])c1cccc(-c2cn(-c3ccccc3)c(=S)[nH]2)c1,-10%,26%,-28%,-16,1.6µM*,1%
C=CCN(C(=O)CC(NC(C)=O)c1ccccc1)c1nc(-c2ccc(S(C)(=O)=O)cc2)cs1 (configuration not stated),-9%,11%,-4%,-4,-11%,-2%
CC12CC(c3ccccc3O1)N(C(=O)c1ccco1)C(=S)N2c1ccccc1 (configuration not stated),-2%,-1%,-28%,0,40µM*,?
COc1ccc(/C=C(/NC(=O)c2ccccc2)C(=O)NC2CCS(=O)(=O)C2)cc1 (configuration not stated),15µM*,-10%,14µM*,-15,-8%[59 µM],7%
CCOC(=O)C1CCN(C(=O)c2sc3nc(-c4ccccc4)cn3c2C)CC1,4%,9%,-17%,0,?,-29%
Cc1[nH]n(-c2ccccc2)c(=O)c1/C=N/NC(=O)c1cccc([N+](=O)[O-])c1,-4%,36%,-21%,-3,31%[2.33 µM],-4%
CCOc1ccccc1NC(=O)CC(c1ccc(F)cc1)N1Cc2ccccc2C1=O (configuration not stated),.,5%,-14%,.,-5%[59 µM],-34%
COC(=O)C(CC(=O)O)NCc1ccco1 (configuration not stated),12µM*,3%,20µM*,-6,.,?
CCCCNC(=O)CCn1c(=O)c2ccccc2n(Cc2ccccc2C#N)c1=O,.,31%,6%,.,6%[59 µM],1%
COc1ccc(CNC(=O)c2sc3nc4n(c(=O)c3c2C)CCC4)cc1,.,-6%,-30%,.,-38%[59 µM],-21%
CN(C)c1cccc(NC(=O)CCc2ccccc2)c1,-19%,?,12%[11.4 µM],2,3.2µM*,?
Cc1ccc(S(=O)(=O)N(C(=O)c2ccncc2)c2ccc(OC(=O)c3ccncc3)cc2)cc1,-20%,35%,-25%,-3,?,-31%
CC(C)(C)NC(=S)Nc1ccc(Nc2ccccc2)cc1,30µM*,-39%,32µM*,.,11µM*,28µM*
COc1ccccc1N1CCN(C(=O)Cn2ncc3c(=O)oc4ccccc4c32)CC1,.,36%,-10%,.,-3%[59 µM],.
Cc1ccc(NC2=C(NCCO)C(=O)c3ccccc3C2=O)cc1,-14%,?,50µM*,0,11µM*,14µM*
C=CSc1sc(Cl)c(N2CCOCC2)c1[N+](=O)[O-],-15%,50µM*,50µM*,0,-106%[59 µM],14µM*
COc1ccc(O)c(/C=C2/SC(=S)N(Cc3ccccc3)C2=O)c1,-6%,?,40µM*,-9,4.5µM*,32µM*
CC(NS(=O)(=O)OCC(Cl)(Cl)Cl)c1ccc(C(C)(C)C)cc1 (configuration not stated),-19%,111%,34%,-25,42%,10%
Cc1cccc(-n2c(CNC(=O)c3cccc(F)c3)nnc2SCC(=O)Nc2ccccc2F)c1,.,16%,-16%,.,-24%[59 µM],-16%
Cc1ccc(C)c(NC(=O)CSc2nc3ccc(N4C(=O)c5ccccc5C4=O)cc3s2)c1,?,42%,-21%,-8,11µM*,-1%
Cc1nn(Cc2ccc(F)cc2)c2sc(C(=O)Nc3ccc(N4CCOCC4)cc3N3CCOCC3)cc12,-4%,?,?,7,11µM*,40µM*
Cc1nn(C)c(C(=O)N/N=C/c2ccc(C(F)(F)F)cc2)c1[N+](=O)[O-],-18%,4%,-23%,3,2%[59 µM],-1%
Cc1ccc(C)c(S(=O)(=O)Nc2nc3ccc(S(N)(=O)=O)cc3s2)c1,?,-15%,50µM*,-18,10µM*,8%
O=C(CSc1nc(SCC(=O)NCc2ccccc2)n(-c2ccccc2)n1)NCc1ccccc1,-10%,28%,-13%,.,25µM*,3%
CCN(CC)c1ccc(NC(=O)C2COc3ccc(OC)cc3C2)c(C)c1 (configuration not stated),.,30%[57 µM],-31%,.,7.9µM*,1%
SMILES,PLK1 PBD block,HP1b chromo inh,JMJD2A Tudor,PI5P4K alpha inh,G9a block,BAZ2B block
C/C(=N\Nc1ccc(C)c(Cl)c1)c1ccncc1,-9%,23%,?,2,22µM*,?
CN(C)S(=O)(=O)c1cccc(NC(=O)COC(=O)c2cccc(S(=O)(=O)N3CCc4ccccc4C3)c2)c1,5%,28%,-21%,-6,1.6µM*,?
CC(NC1=CC(=O)c2cccnc2C1=O)C(O)c1ccccc1 (configuration not stated),?,-18%,56µM*,5,.,.
COC(=O)[C@@]1(Cc2ccc(F)cc2)[C@H]2c3cc(C(=O)N(C)C)n(Cc4nc5ccccc5[nH]4)c3C[C@H]2CN1C(=O)c1ccccc1,0%,-2%,?,3,50µM*,?
CCN(CC)S(=O)(=O)c1cccc(C(=O)OCC(=O)Nc2ccccc2OC(F)F)c1,-6%,19%,5%,.,0%[12.7 µM],-3%
COc1ccc(Cl)c2sc(N(CCN(C)C)C(=O)c3ccc4c(c3)OCCO4)nc12,7%,-30%,?,3,50µM*,?
CC(C)(C)OC(=O)N1CCC(c2c(C(=O)O)cnn2-c2ccccc2Cl)CC1,-8%,3%,-21%,.,6%[59 µM],-4%
COc1cc(-c2nnc(SCC(=O)N(C)C3CCCCC3)o2)cc(OC)c1OC,.,48%,-11%,.,-6%[59 µM],2%
CCCCOc1ccc(C2=NC(c3cccs3)=Nc3ccc(OC)cc3N2)cc1,.,-23%,40µM*,.,?,?
N=C1S/C(=C\c2cn[nH]c2-c2ccc(F)cc2)C(=O)N1c1ccccc1F,27µM*,6%,89µM*,-70*,-6%,-2%
CCCSc1ncc(Cl)c(C(=O)Nc2ccc(OC)cc2OC)n1,.,31%,-17%,.,12%[59 µM],-3%
C=CCc1cccc(/C=N/c2ncn[nH]2)c1O,-26%,11%,-18%[57.1 µM],1,-4%[12.7 µM],-34%
O=C(O)COc1ccccc1C=NNC(=O)c1ccccc1NS(=O)(=O)c1cccs1,-7%,11%[57 µM],-11%,-9,.,.
O=C(NCCc1ccc(F)cc1)Nc1ccc2c(c1)OCO2,8.4µM*,-11%,-20%,-14,-9%,2%
COCCSc1ccccc1C(=O)Nc1ccc([N+](=O)[O-])cc1OC,5%,17%,-13%,-3,22µM*,-29%
COc1ccc(N(CC(=O)NC2CCCC2)C(=O)Cn2nnc(-c3ccc(OC)c(OC)c3)n2)cc1,-6%,21%,-10%,4,-3%,-20%
